From PubChem
Most compounds without a hit are left out; they make up all but 19% or so of the library.
TDP1 cell CPT – qHTS for Inhibitors of human tyrosyl-DNA phosphodiesterase 1 (TDP1): qHTS in cells in presence of CPT; chicken DT40 Tdp1-/-;hTDP1 cells + 20 nM CPT, ATP luminescence, 48 h; Potency, µM (highest dose often 46.2 µM), for inactives: top-dose activity change, negative = growth inhibition, most hits filed as inhibitors; actives 12% (n = 420,000); further: potency means the concentration at half of the fitted maximal effect; nearly all actives have a fitted effect of over 55% in size
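Chicken DT40 Tdp1-/- cells stably complemented with human TDP1 were seeded at 400 cells/well in medium containing 20 nM camptothecin, exposed to pin-transferred compounds, and grown at 37 °C for at least 48 hr. Viability was read as ATP luminescence.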
Giardia killer – Small Molecules that selectively kill Giardia lamblia: qHTS. Giardia lamblia trophozoite viability. activity change, % at 7.66 µM, hits read low. actives 0.15% (n = 340,000). AID 540267, 2011; in the data active means activity change below about -80%; inconclusive means between about -30% and that limit;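 further: parasites exposed to compound for two days anaerobically before the ATP read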
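Compounds were tested on trophozoites seeded at 100 cells/well and held 48 hrs at 37 deg C anaerobically. An ATP-based luminescent kit measured the remaining live cells.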
TDP1 inh – qHTS Assay for Inhibitors of Tyrosyl-DNA Phosphodiesterase (TDP1); Tyrosyl-DNA phosphodiesterase 1 (Homo sapiens), Q9NUW8; recombinant TDP1, AlphaScreen DNA substrate cleavage; Potency, µM (highest dose often 130 µM), inactives show top-dose activity change, negative = inhibition, most hits filed as inhibitors; actives 0.28% (n = 350,000); AID 485290, 2010; further: potency means the concentration at half of the fitted maximal effect; nearly all actives have a fitted effect of over 40% in size
Target sequence (Q9NUW8 whole entry, looked up): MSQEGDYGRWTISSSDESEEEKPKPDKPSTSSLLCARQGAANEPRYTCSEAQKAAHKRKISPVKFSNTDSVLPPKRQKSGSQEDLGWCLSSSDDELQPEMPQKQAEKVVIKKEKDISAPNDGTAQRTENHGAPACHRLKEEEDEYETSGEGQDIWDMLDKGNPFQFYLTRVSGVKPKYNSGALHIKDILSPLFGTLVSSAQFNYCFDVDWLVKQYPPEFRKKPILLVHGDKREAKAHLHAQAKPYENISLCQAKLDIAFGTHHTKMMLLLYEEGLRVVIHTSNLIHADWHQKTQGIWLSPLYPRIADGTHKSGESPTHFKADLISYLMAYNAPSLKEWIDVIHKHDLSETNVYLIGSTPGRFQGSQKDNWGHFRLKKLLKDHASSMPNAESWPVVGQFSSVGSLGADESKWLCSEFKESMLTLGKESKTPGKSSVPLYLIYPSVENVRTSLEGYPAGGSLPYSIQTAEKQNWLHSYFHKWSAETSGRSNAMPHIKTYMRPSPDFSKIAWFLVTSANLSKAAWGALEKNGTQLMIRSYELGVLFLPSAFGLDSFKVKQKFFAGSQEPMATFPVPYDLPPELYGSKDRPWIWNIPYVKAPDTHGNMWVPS
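Signal: AlphaScreen proximity between streptavidin donor and anti-FITC acceptor beads on intact substrate. Reaction: Tdp1 1 nM, substrate 15 nM final, 5 min RT after 15 min compound preincubation.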
DT40 TDP1 no CPT – qHTS for Inhibitors of human tyrosyl-DNA phosphodiesterase 1 (TDP1): qHTS in cells in absence of CPT. DT40 Tdp1-/- hTDP1 cells, no CPT, ATP luminescence, 48 h. Potency, µM (series often up to 46.2 µM), without a hit: at the highest dose activity change, negative = growth inhibition, hits mostly inhibitors. actives 15% (n = 420,000); further: potency means the concentration at half of the fitted maximal effect; nearly all actives have a fitted effect of over 55% in size
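Cells were dispensed at 400 per well, compounds added by pin tool, plates incubated ≥48 hr at 37 °C, then CellTiter-Glo added for 30 min at room temperature before luminescence reading. Line: DT40 Tdp1-/- complemented with hTDP1; camptothecin omitted.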
IL1B secr inh – qHTS for Inhibitors of Inflammasome Signaling: IL-1-beta AlphaLISA Primary Screen. THP-1 LPS/ATP IL-1B secretion, AlphaLISA, 16 h; active compounds read low. activity change, % at 57.5 µM. actives 4.7% (n = 360,000). AID 743279, 2014; in the data active means activity change below about -50%; inconclusive means mostly about -30% to -49%
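Secreted IL-1B measured by AlphaLISA bead assay after 16 h compound exposure of THP-1 cells; compounds (final up to 57.5 uM) added 1 h before LPS (250 ng/mL) and ATP (1.25 mM) stimulation; lower signal means less secretion.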
ELG1 repair inh – qHTS screen for small molecules that inhibit ELG1-dependent DNA repair in human embryonic kidney (HEK293T) cells expressing luciferase-tagged ELG1; Potency, µM (titrated, usually from 46.1 µM), without a hit: at the top dose activity change, negative = inhibition, usual class: inhibitors; AID 504467, 2011; HEK293T ELG1-luciferase reporter, luminescence, 16 h; DNA damage induced by 5-fluorouridine; actives 2.3% (n = 330,000); further: potency means the concentration at half of the fitted maximal effect; nearly all actives have a fitted effect of over 55% in size
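Reporter activity after DNA damage by 5-fluorouridine is monitored. Compound-treated cells incubate 16 hr at 37 °C, then ONE-Glo is added for 30 min before luminescence reading.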
Numbers without * were called inactive; ? = inconclusive; . = no result shown; ! = repeats disagree. Unless noted, the call rests on the fitted dose curve; in most records, active means well fitted curve in the direction sought with a large enough effect; inconclusive means small, poorly fitted or top-dose-only effect, or another doubt; inactive means no such curve, though single readings can be large; an effect the other way counts as inactive or inconclusive. On the % scale 0 is the no-effect control and ±100 the full control effect.

SMILES | TDP1 cell CPT | Giardia killer | TDP1 inh | DT40 TDP1 no CPT | IL1B secr inh | ELG1 repair inh
CCOc1cc(C(=O)N(C)CC(=O)Nc2cccc(F)c2)ccc1OCC(=O)N1CCOCC1 | 5% | ? | 4% | 3% | 8 | 17%
COc1ccc(NC(=S)N(CCc2nc3cc(C)c(C)cc3[nH]2)Cc2cccnc2)cc1 | -28% | ? | 0% | -28% | -14 | 16µM*
CCOC(=O)c1ccc2c(c1)nc(C1CCN(S(=O)(=O)c3cccs3)CC1)n2CC | 15µM* | 1 | 3% | ? | -79* | ?
Cc1cccc(C(=O)OCC(=O)N2c3ccccc3CC2C)c1C (stereo not given) | -20% | . | . | ? | 4 | .
C=CCN(Cc1nc(-c2ccccc2)no1)C(=O)c1ccco1 | -27% | -10 | 13% | ? | -7 | 17%
Cc1cccc(NC(=S)N(Cc2ccco2)C(C)c2cccs2)c1 (stereo not given) | 29µM* | -7 | 1% | ? | -23 | ?
COc1ccc(-c2csc3ncn(-c4cccc(C)c4)c(=O)c23)cc1OC | ? | 18 | 8% | ? | ? | -7%
COc1ccc(-c2nc(C(N)=O)c3[nH]c(=O)n(-c4cccc(C)c4)c3n2)c(OC)c1 | ? | -6 | 8% | 23µM* | -9 | ?
O=C(Cn1nc(C(=O)O)c2ccccc2c1=O)NCc1ccco1 | 26µM* | 8 | 0% | ? | 6 | 2%
O=C(NCc1cccc(Cl)c1)c1ccc2c(Cl)c3c(nc2c1)CCCC3 | ? | . | 5% | 15µM* | . | .
CN(C)CC(=O)N[C@@H]1CC[C@@H](CCNS(=O)(=O)c2ccccc2)O[C@@H]1CO | 5% | . | . | -3% | -13 | .
O=C(NCCc1c[nH]c2ccccc12)C(=O)NCC1OCCN1S(=O)(=O)c1ccc(F)cc1 (stereo not given) | ? | 1 | 3% | ? | 14 | ?
COc1ccc(C(=O)N2CCc3cc(OC)c(OC)cc3C2COc2ccccc2OC)cc1 (stereo not given) | 16µM* | . | 13% | 29µM* | . | .
CCCCCCCC(=O)NNC(=O)Cc1ccccc1 | -19% | 6 | -13% | -2% | 4 | 6%
CCC(C)NC(=O)c1ccc2nc(Cc3ccc(OC)cc3)oc2c1 (stereo not given) | ? | -11 | 2% | ? | -1 | -11%
CCc1ccc(NC(=O)CSc2nnc(-c3cc4occc4n3C)n2-c2ccccc2C)cc1 | ? | . | 10% | ? | . | .
Cc1ccc2cccc(N)c2n1 | -1% | -8 | 1% | -11% | 14 | 9%
CCOC(=O)/C=C/C(=O)OCC(=O)Nc1ccc([N+](=O)[O-])cc1 | ? | 16 | . | -19% | ? | 10%
CCc1ccc(NC(=O)CSC2=Nc3ccccc3C3=NC(CC(=O)NCc4ccc5c(c4)OCO5)C(=O)N23)cc1 (stereo not given) | ? | . | 0% | 23µM* | . | .
Cc1nc(NC(C)c2ccccc2)c2c3c(sc2n1)CCC3 (stereo not given) | 16µM* | 3 | 1% | 16µM* | -1 | ?
COc1ccc(C(=O)Nc2cc(OC)c(Cl)cc2Cl)cc1 | 3% | 2 | 9% | 23µM* | 10 | 25%
CC(=O)Nc1cccc(NC(=S)Nc2ccc(F)c(Cl)c2)c1 | 16µM* | 2 | . | ? | -7 | 2%
COc1ccc([C@H]2CC(=O)C=C(c3ccc(F)cc3OCc3ccccc3)C2)cc1OC | ? | 3 | 2% | 21µM* | ? | ?
CC(O)CNCc1ccc(-c2ccccc2)cc1 (stereo not given) | -14% | 4 | -2% | -21% | -24 | 5%
CN(Cc1ccccc1Cl)C(=O)C1CC(=O)N(c2ccc3c(c2)OCCO3)C1 (stereo not given) | ? | 0 | 3% | -22% | 0 | 12%
SMILES | TDP1 cell CPT | Giardia killer | TDP1 inh | DT40 TDP1 no CPT | IL1B secr inh | ELG1 repair inh
Cc1ccc(C2(CCNS(=O)(=O)c3ccc(C)cc3)CCOC(C(C)C)C2)cc1 (stereo not given) | ? | 1 | -2% | ? | -8 | ?
CC(C)C(Cl)=NOC(=O)Nc1ccc(S(N)(=O)=O)cc1 | 1.2µM* | 12 | . | 2.6µM* | -99* | .
Cc1ccc(/C=N/NC(=O)c2n[nH]c3c2CCCC3)cc1 | 0.82µM* | -13 | 6% | 0.92µM* | . | ?
COc1ccc(-c2noc(-c3ccoc3C)n2)cc1 | ? | -1 | 4% | 18µM* | 25 | ?
CCN(CC)C(=O)CSc1nc2cc3c(cc2c(=O)n1CCCCCC(=O)NCCc1ccc(OC)c(OC)c1)OCO3 | 15µM* | . | -6% | 15µM* | . | .
CCOC(=O)c1sc2nc(C)nc(NC3CCC(O)CC3)c2c1C (stereo not given) | -24% | -5 | 2% | -6% | -2 | -4%
Cc1ccc(COC(=O)c2ccc(-c3nnn(Cc4ccc(C)cc4)n3)cc2)cc1 | . | . | -6% | . | . | .
COc1ccc(CCNCC(=O)Nc2ccccc2C(F)(F)F)cc1 | ? | -15 | 5% | ? | -6 | -9%
COc1cc2nc(Cl)nc(NC3CCN(C)CC3)c2cc1OC | 11µM* | . | . | ? | . | .
CCCC[n+]1c(C)ccc2ccccc21 | ? | . | . | 16µM* | . | .
CSc1nnc(-c2sc3cc(C(F)(F)F)cnc3c2-c2cccnc2)n1C | ? | 0 | 7% | 16µM* | -8 | ?
COc1ccc(OC)c(S(=O)(=O)N2CCCC2C(=O)N2CCc3ccccc3C2)c1 (stereo not given) | 15µM* | 11 | . | 23µM* | -8 | -8%
